Source: PubChem BioAssay (Tox21)
Records with an inconclusive call do not appear. Entries that show only a call come without a potency. Active and inactive are the calls of the source. Calls come from the whole dose curve; as a rule, active = well fitted cell-killing curve with a large enough effect in the repeat runs; inconclusive = weak or mixed curves; inactive = flat fitted curve, though single readings scatter.

Assay: qHTS RealTime-Glo MT Cell Viability Assay in HepG2 cells - 16 hour (AID 1224885); note: nearly all actives have a fitted effect of over 50% in size
Conditions: RealTime-Glo luminescence; series mostly up to 76.8 µM
Text: U.S. Tox21 Program National Center for Advancing Translational Sciences [NCATS] NIH Chemical Genomics Center [NCGC] U.S. Environmental Protection Agency [EPA] National Institutes of Environmental Health Sciences [NIEHS] National Toxicology Program [NTP] U.S. Food and Drug Administration [FDA] Tox21 Assay Overview: Measure of cell viability is critical in the cell-base assay. Analysis of cell viability is necessary for the characterization of cell responses to cytotoxic drugs and environmental stress. A RealTime-Glo MT Cell Viability Assay to monitor cell viability in real time of continues cell culture during 40 hours of compound treatment was used to screen Tox21 10K library compounds in HepG2 cells. The RealTime-Glo MT Cell Viability Assay is a nonlytic, homogeneous, bioluminescent method to measure cell viability in real time using a simple, plate-based method. The assay involves adding NanoLuc luciferase and a cell-permeant prosubstrate to cells in culture. Viable cells reduce the proprietary prosubstrate to generate a substrate for NanoLuc luciferase. This substrate diffuses from cells into the surrounding culture medium, where it is rapidly used by the NanoLuc Enzyme to produce a luminescent signal. The signal correlates with the number of viable cells, making the assay well suited for cytotoxicity studies.
Tox21 Assay Protocol Summary: The mixture of HepG2 cell suspension and reagents were dispensed at 600cells/6 ul/well in 1536-well tissue culture treated black solid bottom plates using a Multidrop dispenser. After the assay plates were incubated at a 37 C/5% CO2 incubator for 5 hours, 23 nL of compounds dissolved in DMSO, positive and negative controls was transferred to the assay plate by a pintool work station. The plates were incubated at 37 C for 40 hours. The luminescence intensity were measured at 0h, 8h, 16h, 24h, 32h and 40h time points using ViewLux plate reader during compound treatment.

| Structure (SMILES) | Potency | activity change, negative = cytotoxic |
| --- | --- | --- |
| CC(=O)C(Cl)Cl | inactive |  |
| CC(C)(C)NCC(O)c1cc(Cl)c(N)c(Cl)c1 (stereo not given) | inactive |  |
| O=[N+]([O-])c1ccc2c3c(cccc13)CC2 | inactive |  |
| Cc1cc(C)c(C(=O)P(=O)(C(=O)c2c(C)cc(C)cc2C)c2ccccc2)c(C)c1 | inactive |  |
| CC(COc1ccc(Oc2ccccc2)cc1)Oc1ccccn1 (stereo not given) | inactive |  |
| O=CNC(N1CCN(C(NC=O)C(Cl)(Cl)Cl)CC1)C(Cl)(Cl)Cl (stereo not given) | inactive |  |
| COc1ncc(F)c2nc(S(=O)(=O)Nc3c(F)cccc3F)nn12 | inactive |  |
| COC(=O)C1=CCCN(C)C1 | inactive |  |
| O=[N+]([O-])c1cccc(O)c1 | inactive |  |
| O=P(O)(Oc1ccccc1)Oc1ccccc1 | inactive |  |
| ClCC(Cl)(Cl)Cl | inactive |  |
| COc1cc(OC)nc(NC(=O)NS(=O)(=O)c2ncccc2OCC(F)(F)F)n1 | inactive |  |
| CC1CCCCC1NC(=O)Nc1ccccc1 (stereo not given) | inactive |  |
| O=C1CN2CCOC2(c2ccccc2Cl)c2cc(Cl)ccc2N1 (stereo not given) | inactive |  |
| Clc1ccccc1N1CCNCC1 | inactive |  |
| CCOc1nc(C(Cl)(Cl)Cl)ns1 | inactive |  |
| COc1cc2c(cc1OC)[C@@]13CCN4CC5=CCO[C@H]6CC(=O)N2[C@H]1[C@H]6[C@H]5C[C@H]43 | inactive |  |
| CC(=O)CC(c1ccc(Cl)cc1)c1c(O)c2ccccc2oc1=O (stereo not given) | inactive |  |
| OCCBr | inactive |  |
| COc1cc(OC)nc(Sc2cccc(Cl)c2C(=O)O)n1 | inactive |  |

| Structure (SMILES) | Potency | activity change, negative = cytotoxic |
| --- | --- | --- |
| CCC(=O)C(CCN(C)C)(c1ccccc1)c1ccccc1 | inactive |  |
| COc1cccc(C(=O)NN(C(=O)c2cc(C)cc(C)c2)C(C)(C)C)c1C | inactive |  |
| CC1=C(C(=O)O)N2C(=O)[C@@H](N)[C@H]2SC1 |  | 0.0678% [at 15.8 µM] (inactive) |
| O=[N+]([O-])c1cc(Cl)c(Cl)c(Cl)c1 | inactive |  |
| C[N+](C)=CCl | inactive |  |
| COc1ccc(C(=O)N2CCCC2=O)cc1 | inactive |  |
| CCOC(=O)CP(=O)(OCC)OCC | inactive |  |
| Cc1coc2c1CCC(C)C2 (stereo not given) | inactive |  |
| Cc1cnc[nH]1 | inactive |  |
| CC1(C(=O)Nc2ccc(O)c(Cl)c2Cl)CCCCC1 | inactive |  |
| COc1cc(OC)nc(NC(=O)NS(=O)(=O)c2ncccc2C(=O)N(C)C)n1 | inactive |  |
| NC1=NC(=O)C(c2ccccc2)O1 (stereo not given) | inactive |  |
| CCC1(c2ccccc2)C(=O)NC(=O)NC1=O | inactive |  |
| CCCCOC(=O)[C@@H](C)Oc1ccc(Oc2ccc(C#N)cc2F)cc1 | inactive |  |
| [O]=[Cd] | inactive |  |
| O=C(O)c1cccc(Cl)c1 | inactive |  |
| COc1cc(OC)nc(Oc2cccc(Oc3nc(OC)cc(OC)n3)c2C(=O)O)n1 | inactive |  |
| CC1CN1P(=O)(N1CC1C)N1CC1C (stereo not given) | inactive |  |
| CN(N=O)C(N)=O | inactive |  |
| CNC(=O)Oc1ccc(N(C)C)c(C)c1 | inactive |  |
